{
  "source": "the supplement of paper PMC11150407",
  "note": "The campaign covered roughly 3,000 compounds. About 45 (2%) showed an effect of 50% or more. The sample as a whole holds a higher share of strong results than the screen did.",
  "data": [
    {"system": "MOLM1 and UCSD/AML1 (averaged)", "experiment": "cell viability relative to DMSO control (POC); higher = less growth inhibition", "details": "1 µM; 72 h", "procedure": "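Primary viability screen in the 3q26 EVI1-high AML cell lines MOLM1 and UCSD/AML1, compounds at 1 uM for 72 h. ATP CellTiter-Glo read-out given as percent viable over DMSO control (POC), averaged over duplicates. This mapping covers the TimTec NDL-3000 natural derivative library, whose compounds are identified by TimTec catalogue codes (ST...).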", "units": {"cell viability": "%"}, "values": [
      {"compound": "COc1ncnc2nc[nH]c12", "cell viability": 100},
      {"compound": "COc1ccc2c(=O)c(O)c(-c3ccccc3)oc2c1", "cell viability": 62.7},
      {"compound": "COc1ccc(C(=O)c2sc(Nc3ccc(F)cc3)nc2N)cc1OC", "cell viability": 101},
      {"compound": "COc1cc(C(=O)N2CCCc3cccc(OCCNC(C)=O)c32)cc(OC)c1OC", "cell viability": 98.7},
      {"compound": "CNC(=O)c1ccccc1NC(=O)C(=O)c1c[nH]c2ccccc12", "cell viability": 111},
      {"compound": "COc1ccc(C=O)cc1COc1ccc2c(c1)CCC2", "cell viability": 47.2},
      {"compound": "CCOC(=O)c1ccc2[nH]c(-c3ccccc3)cc(=O)c2c1", "cell viability": 7.45},
      {"compound": "CCOC(=O)CC[C@@H](C)[C@H]1CC[C@H]2[C@@H]3CC[C@@H]4C[C@H](O)CC[C@]4(C)[C@H]3C[C@H](O)[C@]12C", "cell viability": 86},
      {"compound": "CC(C)COc1ccc(C(=O)N/C(=C\\c2ccccc2)C(=O)NCCNC(=O)/C(=C\\c2ccccc2)NC(=O)c2ccc(OCC(C)C)cc2)cc1", "cell viability": 103},
      {"compound": "COc1ccc(Br)cc1/C=C/C(=O)O", "cell viability": 95.6},
      {"compound": "Cc1ccc(C)c(-c2nc(CSc3nc4c(=O)[nH]cnc4n3C)c(C)o2)c1", "cell viability": 103},
      {"compound": "CC(Cl)COC(=O)/C=C/c1ccc([N+](=O)[O-])cc1", "note": "(configuration not stated)", "cell viability": 108},
      {"compound": "Cc1ccc(-n2c(SCC(=O)Nc3ccccc3C(F)(F)F)nc3c(=O)[nH]cnc32)cc1", "cell viability": 108},
      {"compound": "COc1cc(C(=O)N2CCN(c3cccc(C)c3C)CC2)cc(OC)c1OC", "cell viability": 12.5},
      {"compound": "O=C(/C=C/c1cccc([N+](=O)[O-])c1)c1ccc2c(c1)OCO2", "cell viability": 98.1},
      {"compound": "COc1cccc(C=Nc2ccc3cc4ccc(N=Cc5cccc(OC)c5O)cc4nc3c2)c1O", "cell viability": 2.39},
      {"compound": "O=C(O)c1ccc2[nH]c3c(c2c1)CCCC3", "cell viability": 95.7},
      {"compound": "CCOc1ccccc1C1CCCC2(O)CCN(CC(=O)NCc3ccco3)CC12", "note": "(configuration not stated)", "cell viability": 99.5},
      {"compound": "O=c1cc(O)c2cc(Cl)ccc2o1", "cell viability": 101},
      {"compound": "Cc1ccc2c(CN3CCN(Cc4ccc(Br)cc4F)CC3)cc(=O)oc2c1", "cell viability": 100},
      {"compound": "COc1ccc(/C=C/C(=O)Oc2ccc(C(C)C)cc2)c(OC)c1", "cell viability": 101},
      {"compound": "Nc1nc2ncc(CNc3ccc(C(=O)N[C@H](CCC(=O)O)C(=O)O)cc3)nc2c(=O)[nH]1", "cell viability": 102},
      {"compound": "COc1ccc(-c2cc(=O)c3ccccc3o2)c(OC)c1", "cell viability": 113},
      {"compound": "COc1cc(N(C(C)=O)C2OC(COC(C)=O)C(OC(C)=O)C(OC(C)=O)C2OC(C)=O)c(OC)c2c(C)cc(C)nc12", "note": "(configuration not stated)", "cell viability": 98.5},
      {"compound": "Cc1cc2c(C(C)C)c(O)c(O)c(C=NCCN3CCN(C)CC3)c2c(O)c1-c1c(C)cc2c(C(C)C)c(O)c(O)c(C=NCCN3CCN(C)CC3)c2c1O", "cell viability": 98.8},
      {"compound": "CC(=O)OCC1OC(OC(C)=O)C(OC(C)=O)C(OC(C)=O)C1OC(C)=O", "note": "(configuration not stated)", "cell viability": 109},
      {"compound": "Cc1ccc(NC(=O)CN2C(=O)S/C(=C/c3cc4c(cc3Cl)OCO4)C2=O)cc1", "cell viability": 92}
    ]}
  ]
}
